Among the data in PubChem BioAssay (NCATS) are Potency values, retold here.

The structures appear in SMILES notation. Records with an inconclusive call do not appear. A call without a number means that no potency is given here. Activity calls are given as the source filed them. The call rests on the fitted dose curve; in most records, active means well fitted cell-killing curve with a large enough effect; inconclusive means small, poorly fitted or top-dose-only effect, or effect the other way; inactive means flat fitted curve, though single readings scatter.
Potency means the concentration at half of the fitted maximal effect.

The test concerns OV90. The experiment in a line: Primary qHTS to identify gynecologic anti-cancer compounds using libraries of approved drugs and bioactive compounds (AID 1345084). Further: nearly all actives have a fitted effect of over 55% in size. Particulars: Gynecologic cancer cell panel viability, ATPlite luminescence, 48 h; series mostly up to 57.5 µM. An outline of the steps: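 Measured: luminescence after ATPlite addition (15 min, RT). Exposure: 48 h, 37 C, 5% CO2.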
(In general: Quantitative high-throughput screening tests each substance at several concentrations.)
Regarding `CC(=O)O[C@H]1CC(C)(C)CC2[C@@]13[C@H](O)C[C@]1(C)[C@@]2(CCC2[C@@]4(C)CC[C@H](O[C@@H]5OC[C@H](O[C@@H]6O[C@H](CO)[C@@H](O)[C@H](O)[C@H]6O[C@@H]6OC[C@@H](O)[C@H](O)[C@H]6O)[C@H](O)[C@H]5O[C@@H]5O[C@H](CO)[C@@H](O)[C@H](O)[C@H]5O)C(C)(C)C4CC[C@]21C)O[C@@H]3O` (stereo partly specified), the Potency was 3.16 µM (active). As for `C=CC(=O)Nc1cccc(CN2C(=O)N(c3c(Cl)c(OC)cc(OC)c3Cl)Cc3cnc(NCCCCN(CC)CC)nc32)c1`, the entry is “inactive”; as for `COC(=O)C1(C)c2[nH]c3ccccc3c2CCN1C(=O)CCl` (stereo unspecified), “inactive”. The result for `Cc1ccc(C(=O)N(CCCN)C(c2oc3cc(Cl)ccc3c(=O)c2Cc2ccccc2)C(C)C)cc1` (stereo unspecified) reads “inactive”; that for `C/C=C/c1ccc(O[C@@H]2O[C@H](CO)[C@@H](O)[C@H](O)[C@H]2O)c(OC)c1`, “inactive”; that for `CCS(=O)(=O)N1CCN(c2ccc(Nc3ncc(C(N)=O)c(NC4CC4)n3)cc2)CC1`, 12.6 µM (active).
